# Screening data as filed in PubChem BioAssay.
# KB-V1 MDR tox – KB-V1 MDR subline cytotoxicity; Potency, µM (highest dose often 46.1 µM), most hits filed as cytotoxic; actives 3.4% (n = 400,000); AID 1347076; KB-V1 MDR cells viability, CellTiter-Glo, 72 h; further: on the % scale 0 is the no-effect control and ±100 the full control effect; nearly all actives have a fitted effect of over 60% in size
#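 Drug-selected KB-V1 cells, grown in DMEM lacking phenol red with 10% FBS, receive compound titrations; after three days at 37 degrees C, surviving cell ATP is quantified by CellTiter-Glo luminescence and responses normalized and curve-fitted.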
# HT1080NT lethal – kills 2HG-producing HT-1080-NT fibrosarcoma cells; HT-1080-NT fibrosarcoma viability, CellTiter-Glo ATP luminescence, 48 h; Potency, µM (top dose mostly 46.1 µM), for inactives: at the top dose activity, negative = less viability, usual class: cytotoxic; actives 1.6% (n = 360,000);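 further: NT is the 2HG producing partner of a matched IDH1 knockdown line; 0% = DMSO-treated cells and -100% = media-only wells without cells; nearly all actives have a fitted effect of over 55% in size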
#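 HT-1080-NT fibrosarcoma cells (2HG-overproducing), 750 cells/well in RPMI with 5% FBS, dosed after 2 h and incubated 48 h at 37C. CellTiter-Glo luminescence normalized to DMSO and no-cell wells; concentration-response curves fitted and classed.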
# KB-3-1 tox – kills parental KB-3-1 adenocarcinoma cells; actives 1.4% (n = 400,000); KB-3-1 viability, CellTiter-Glo ATP luminescence, 72 h; AID 1347075; Potency, µM (highest dose often 46.1 µM), hits mostly cytotoxic; further: on the % scale 0 is the no-effect control and ±100 the full control effect; nearly all actives have a fitted effect of over 60% in size
#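 Multi-concentration cytotoxicity screen in KB-3-1 cells grown in DMEM lacking phenol red with 10% FBS. After 72 h at 37 °C with compound, ATP-dependent luminescence was recorded.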
# HT1080 IDH1KD tx – toxicity to HT-1080 IDH1 knockdown cells (counter line); HT-1080 IDH1 knockdown viability, ATP luminescence, 48 h; Potency, µM (titrated, usually from 46.1 µM), without a hit: at the top dose activity, negative = toxicity, actives largely listed as cytotoxic; actives 2% (n = 360,000); AID 686971;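 further: 0% = DMSO wells and -100% = cell-free medium wells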
#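 CellTiter-Glo luminescence after 48 h compound exposure at 37 degrees C of IDH1-knockdown HT-1080 cells in 5% FBS RPMI. %Activity scaled between DMSO wells and cell-free media wells, with curves fitted and assigned curve classes.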
# MCF10A rereplic – inducers of DNA re-replication in MCF 10A breast cells. MCF 10A DNA re-replication, Hoechst nuclear intensity, 48 h. Potency, µM (highest dose often 46.1 µM), inactives show top-dose activity, positive = re-replication, most hits filed as activators. actives 2.9% (n = 350,000). AID 624296; further: % of control where 0% means no effect; nearly all actives have a fitted effect of over 50% in size
# SW480 rerep – inducers of DNA re-replication in SW480 colon cancer cells; Potency, µM (highest dose often 46.1 µM), inactives show top-dose re-replication activation, most hits filed as activators; AID 624297; actives 1.8% (n = 340,000); SW480 DNA re-replication, Hoechst DNA content imaging, 48 h; further: % of control where 0% means no effect; nearly all actives have a fitted effect of over 55% in size
#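 Image-based read-out: total Hoechst fluorescence of nuclei (405 nm excitation, 500-530 nm emission), with hits raising the fraction of high-intensity nuclei. SW480 colon cells incubated 48 hr with compounds at 37 C.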
# Active calls of the source: *; i = inactive; ? = inconclusive; · = no result given. An excerpt weighted towards active compounds, which were near 8% of everything screened. The call rests on the fitted dose curve; in most records, active means well fitted curve in the direction sought with a large enough effect; inconclusive means small, poorly fitted or top-dose-only effect, or another doubt; inactive means no such curve, though single readings can be large; an effect the other way counts as inactive or inconclusive. Potency means the concentration at half of the fitted maximal effect.
SMILES,KB-V1 MDR tox,HT1080NT lethal,KB-3-1 tox,HT1080 IDH1KD tx,MCF10A rereplic,SW480 rerep
Cc1cc(=O)n(CC(=O)NCc2ccc(OC(C)C)cc2)c2c1c(C)nn2-c1cccc(F)c1,i,·,i,·,·,·
Cn1cc(/C=C/C(=O)c2ccccc2)c2ccccc21,?,-9.5%,i,-19.1%,?,?
C=CCn1c(CCNC(=O)c2ccc(Cl)c(Cl)c2)nnc1SCCOc1ccc(OC)cc1,5.17µM*,?,i,?,20.6µM*,9.5%
COc1cc(C2c3cc4c(cc3OC(NNC(N)=S)C2C)OCO4)cc(OC)c1OC (centres undefined),?,1.84µM*,1.03µM*,?,1.46µM*,2.59µM*
O=c1c2ccccc2nc(SCc2cccc(F)c2)n1C1CCCC1,?,0.1%,i,3.8%,18.4µM*,10.6%
O=C(CCOc1ccccc1)NO,·,-0.6%,·,-1.7%,·,·
CCOc1cccc(CN2CCCC(CCC(=O)NCc3ccccc3F)C2)c1O (centres undefined),i,1.7%,i,0.5%,-25.3%,16.4µM*
O=C(CSc1nc(-c2ccccc2)c(-c2ccccc2)[nH]1)NCc1ccco1,10.3µM*,?,?,?,14.6µM*,11.6µM*
COc1cccc(C2c3cc4c(cc3OC(C)(N3CCCC3)C2C)OCO4)c1O (centres undefined),16.4µM*,?,?,?,?,18.4µM*
COc1ccc(C)cc1NC(=O)CCn1nc(C)cc1C,i,·,i,·,·,·
CCOC(=O)/C(=C\c1ccccc1)C(=O)c1cc(C(C)=O)c(Nc2ccccc2)s1,?,-10.4%,i,6.31µM*,20.3%,10.9%
Cc1ccc(C(C[N+](=O)[O-])c2c(N)n(C)c(=O)n(C)c2=O)cc1 (centres undefined),?,?,16.4µM*,?,23.1µM*,1.1%
COc1ccc(/C=C(/CC(=O)NCc2ccc(Cl)cc2)c2nc3ccccc3s2)cc1,10.3µM*,7.0%,i,-9.3%,1.6%,?
CCN1CCc2nc3sc(C(=O)c4ccccc4)c(N)c3cc2C1,?,·,8.2µM*,·,·,·
O=C(CSC1=Nc2ccccc2C2CC=NN12)NCc1ccco1 (centres undefined),?,?,?,7.31µM*,20.6µM*,?
N#CNC(=Nc1ccccc1)SCc1ccc(C(=O)O)cc1,i,18.0%,i,-3.6%,?,0.8%
COc1ccc(OC)c(C2C=C(c3ccc(C)c(C)c3)Nc3nnnn32)c1 (centres undefined),6.51µM*,?,6.51µM*,?,?,7.31µM*
CC(C)=CCn1c2ccc(NC(=O)Nc3cccnc3)cc2c(=O)n1C,i,?,i,9.7%,·,·
CCOc1ccc2nc(NC(=O)CS(=O)(=O)c3ccc(Cl)cc3)sc2c1,i,·,?,·,·,·
CSc1nnc(NC(=O)c2nc(S(=O)(=O)Cc3ccccc3)ncc2Cl)s1,?,20.6µM*,18.4µM*,23.1µM*,?,?
N#C/C(=C(/O)c1ccc(Br)s1)c1nc2ccccc2[nH]1,?,?,6.51µM*,?,2.91µM*,7.31µM*
CCOC(=O)c1c(C)oc2nc(C)nc(NCC3CCN(Cc4ccccc4C)CC3)c12,i,·,i,·,·,·
CCC(C)N1C(=O)c2ccccc2C1C(=O)NC1CCCCCC1 (centres undefined),18.4µM*,-2.8%,i,9.4%,3.2%,-4.0%
Cn1c(N)c(C(C[N+](=O)[O-])c2ccccc2Cl)c(=O)n(C)c1=O (centres undefined),i,-2.7%,i,10.7%,?,?
Cc1ccc(NC(=O)c2cc(CN3CCOCC3)on2)cc1Cl,i,·,i,·,·,·
SMILES,KB-V1 MDR tox,HT1080NT lethal,KB-3-1 tox,HT1080 IDH1KD tx,MCF10A rereplic,SW480 rerep
Cc1ccc(Cn2c(CO)cnc2SCC(=O)Nc2ccc(C)c(Cl)c2)cc1,i,·,i,·,·,·
CCN(CC)CCCNc1oc(/C=C/c2ccccc2)nc1C#N,i,-2.8%,i,-2.9%,?,20.6µM*
CN(C)CCN1C(=O)c2ccccc2N(C)c2ccccc21,·,·,·,·,-3.7%,-2.9%
CCOc1ccc(-c2nnc3ccc(SCC(=O)NCc4ccco4)nn23)cc1,16.4µM*,-16.0%,i,?,?,-3.7%
O=C(COc1ccc(F)cc1)Nc1ccccc1C(=O)OCc1cc(=O)n2nc(C3CC3)sc2n1,i,·,i,·,·,·
C=CCn1c(=NC(=O)C2COc3ccccc3O2)sc2cccc(OC)c21 (centres undefined),?,-3.3%,?,0.6%,6.6%,-12.9%
COc1ccc2c(=O)c(C)c(-c3ccccc3)oc2c1CN(C)C,·,·,·,·,0.4%,-1.7%
O=C(CN1C2CCCC1CC(NC(=O)c1ccccc1)C2)Nc1nccs1 (centres undefined),2.31µM*,11.4%,i,-0.1%,1.0%,-1.7%
CCOC(=O)c1cc(-c2ccc(F)cc2)n(CCC(=O)Nc2nc3cc(C)c(C)cc3s2)c1C,i,·,i,·,·,·
CCOC(=O)Nc1ccc2c(c1)C(=NNC(N)=S)c1ccccc1-2,23.1µM*,?,?,?,?,?
COC(=O)/C(=C\c1cc(OC)c(OC)c(OC)c1)c1nc2ccccc2[nH]1,?,?,14.6µM*,?,20.6µM*,?
COc1cc(/C=N/NC(=O)c2cc(O)cc(O)c2)ccc1OC(=O)c1ccccc1,i,-9.4%,i,-16.1%,1.7%,-38.8%
Cc1ccccc1C(=O)n1nc(-c2ccco2)nc1NCc1cccs1,i,·,i,·,·,·
Cc1cccc(C)c1NC(=O)N1CCC(c2nc3ccccc3o2)CC1,20.6µM*,11.5%,i,-13.7%,16.1%,0.8%
OC(COc1ccc(OCc2ccccc2)cc1)CN1CCCCC1 (centres undefined),i,-5.5%,i,2.0%,2.6%,2.3%
COc1ccc(/C=N/NC(=O)CN(Cc2ccccc2)S(=O)(=O)c2ccc3c(c2)OCCO3)cc1,i,-13.9%,i,1.8%,5.2%,6.3%
COc1ccc(C)cc1NC(=O)N1CCN(c2cc(-c3noc(C)n3)ccc2C)CC1,?,·,i,·,·,·
COCCCNC(=S)NCCNc1nc2c(C)c(C)ccc2cc1C#N,?,-17.2%,i,0.6%,23.1µM*,?
O=C(CSc1nc2sc3c(c2c(=O)[nH]1)CCCC3)Nc1ccccc1F,i,·,i,·,·,·
